Vaccinia Venus: qHTS for Stage-Specific Inhibitors of Vaccinia Orthopoxvirus: Venus Reporter Primary qHTS; Vaccinia virus Venus reporter expression, fluorescence; Potency, µM (highest dose often 36.5 µM), most hits filed as inhibitors; 330,000 compounds, 0.46% hits; AID 720580, 2013; calls by dose curve; tested in A549 cells; also: nearly all actives have a fitted effect of over 30% in size
VACV mCherry inh: qHTS for Stage-Specific Inhibitors of Vaccinia Orthopoxvirus: mCherry Reporter Primary qHTS. 310,000 compounds, 0.63% hits. Vaccinia virus mCherry reporter infection, fluorescence. Potency, µM (top dose mostly 36.5 µM), actives largely listed as inhibitors; calls by dose curve; tested in A549 cells; also: nearly all actives have a fitted effect of over 35% in size
Lassa entry inh: qHTS for Inhibitors of binding or entry into cells for Lassa Virus; Lassa virus pseudotype entry inhibition, cell reporter; 300,000 compounds, 1.2% hits; Potency, µM (titrated, usually from 37.9 µM), usual class: inhibitors; calls by dose curve; tested in HEK293 cells; also: nearly all actives have a fitted effect of over 50% in size
FMDV antiviral: High Throughput Screening for Foot and Mouth Disease Virus Antivirals; FMDV antiviral cell-based qHTS; Potency, µM (top dose mostly 57.9 µM), most hits filed as inhibitors; 410,000 compounds, 1.2% hits; AID 1159524, 2015; calls by dose curve; tested in HEK293T cells; also: read-out not given here; nearly all actives have a fitted effect of over 45% in size
Marburg entry inh: qHTS for inhibitors of binding or entry into cells for Marburg Virus; Marburg virus pseudotyped entry inhibition, cell reporter; Potency, µM (titrated, usually from 37.8 µM), actives largely listed as inhibitors; 300,000 compounds, 1.8% hits; calls by dose curve; tested in HEK293 cells
HCMV antiviral: qHTS Assay for inhibitors of the human cytomegalovirus (HCMV); HFF cells, HCMV-luciferase reporter, 72 h; active compounds read low; activity change, negative = inhibition, % at 57.5 µM; 410,000 compounds, 4.5% hits; in the data active = activity change below about -60%; inconclusive = no clear call, values can overlap the other calls; inactive = above about -39%
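After 16 h attachment at 37C, HFF cells received test compound and HCMV-luciferase (1 PFU/cell); reporter luminescence read 72 h later, data normalized against buffer-only and known inhibitor Salinomycin.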
Large screens that a line does not name were inactive. Only some compounds are listed: those with a hit (about 6.5% of all), similar ones and a draw of the others.

Cc1ccccc1C#N	none (no result: Lassa entry inh, Marburg entry inh)
Cc1oc(-c2ccc(Cl)cc2)nc1CN1CCCC(C(=O)NCc2ccc(Cl)cc2)C1 (centres undefined)	FMDV antiviral 35.5µM
O=C1OCCN/C1=C/C(=O)c1ccccc1	none (no result: Vaccinia Venus, VACV mCherry inh, Lassa entry inh, FMDV antiviral, HCMV antiviral)
CC(=O)Nc1ccc(C#Cc2ccc(NC(C)=O)cc2)cc1	Lassa entry inh 7.3µM, Marburg entry inh 4.6µM, HCMV antiviral -72 (no result: FMDV antiviral)
Cc1ccc(NC(=O)CSc2nc3ccccc3n2CC(=O)N2CCC(C)CC2)cc1C	Lassa entry inh inconclusive (no result: Marburg entry inh)
COC(=O)CCC(=O)NC(=S)Nc1ccc(S(=O)(=O)Nc2cc(OC)nc(OC)n2)cc1	none
CON(C)C(=O)CCN(C(=O)OC(C)(C)C)c1ccccc1	none (no result: Lassa entry inh, Marburg entry inh)
Cc1ccccc1-n1c(/C=C/c2ccc(N(C)C)cc2)nc2ccccc2c1=O	Lassa entry inh inconclusive, HCMV antiviral -82.2 (no result: Marburg entry inh)
CCOC(=O)c1csc(N)c1-c1ccc([N+](=O)[O-])cc1	HCMV antiviral -71.5 (no result: Vaccinia Venus, VACV mCherry inh, Lassa entry inh, Marburg entry inh)
CSC1=NC(C)(C)C=C(/C=C/c2ccc(Cl)cc2Cl)N1	FMDV antiviral inconclusive, Marburg entry inh inconclusive, HCMV antiviral -87
CCn1c(=N)c(C(=O)NC2CCCC2)cc2c(=O)n3cc(C)ccc3nc21	none
CC1CCC(C(C)C)C(OCC(O)CNC(C)(C)C)C1 (centres undefined)	HCMV antiviral -76 (no result: Lassa entry inh, Marburg entry inh)
CC(c1ccccc1)C1C(C#N)=C(N)OC2=C1C(=O)CC(C)(C)C2 (centres undefined)	HCMV antiviral -65 (no result: Vaccinia Venus, VACV mCherry inh)
CN(C)c1ccc(C=C2SC(=S)NC2=O)cc1	Marburg entry inh inconclusive
Cc1ccc(CNC(=O)c2ccc(CS(=O)(=O)c3ccccc3)o2)cc1	FMDV antiviral inconclusive, HCMV antiviral -61 (no result: Vaccinia Venus, VACV mCherry inh, Lassa entry inh, Marburg entry inh)
N#Cc1ccc(NC(=O)N[C@H]2CC[C@@]34CCCN3C(=O)CCC[C@H]4C2Cc2ccccc2)cc1 (some centres undefined)	none (no result: Vaccinia Venus, VACV mCherry inh, Lassa entry inh, FMDV antiviral, Marburg entry inh)
Cc1ccc(N2C(=O)c3ccc(C(=O)N4CCN(c5ccc(C)c(C)c5)CC4)cc3C2=O)cc1	Lassa entry inh inconclusive, HCMV antiviral -70
COC(=O)c1c(C)oc2ccc(N(C(=O)c3ccncc3)S(=O)(=O)c3ccc(OC)cc3)cc12	Marburg entry inh inconclusive, HCMV antiviral -95
CSC1=NC(C)(C)C=C(/C=C/c2ccc(Cl)cc2)N1	Lassa entry inh inconclusive, FMDV antiviral 20µM, Marburg entry inh inconclusive, HCMV antiviral -74
Nc1[nH]c(=O)[nH]c(=O)c1N=Nc1ccc(C(=O)O)cc1	none (no result: Vaccinia Venus, VACV mCherry inh, Lassa entry inh, Marburg entry inh)
CCN1C(=O)[C@H]2[C@@H](c3ccc(-c4ccc(OC)cc4)cc3)N3CCC[C@@]3(C(=O)OC)[C@H]2C1=O	HCMV antiviral -101 (no result: Lassa entry inh, Marburg entry inh)
CSC1=NC(C)(C)C=C(/C=C/c2c(Cl)cccc2Cl)N1	none
CC(C)CNC(=O)CN1C(=O)NC2(CCc3ccccc32)C1=O (centres undefined)	none
O=C(Nc1ccccc1C(=O)O)c1ccc(NC(=O)C2CC2)cc1	Lassa entry inh inconclusive, FMDV antiviral inconclusive, Marburg entry inh 5µM
CCn1c(SCC(=O)NNC(=O)c2ccc(OC)cc2)nnc1C1CC1	VACV mCherry inh inconclusive
Cc1c(P(=S)(c2ccccc2)c2ccccc2)[n+]2ccccc2n1C	HCMV antiviral -64 (no result: Vaccinia Venus, VACV mCherry inh, Lassa entry inh, Marburg entry inh)
O=C(CSc1nnc(-c2cccnc2)s1)Nc1ccnc2ccccc12	VACV mCherry inh inconclusive, Lassa entry inh inconclusive, FMDV antiviral inconclusive, Marburg entry inh inconclusive, HCMV antiviral -92
CC1(Cc2cc(Cl)ccc2C(F)(F)F)C(=O)Nc2cc(F)ccc21 (centres undefined)	none (no result: Lassa entry inh, Marburg entry inh, HCMV antiviral)

Bioassay records as filed in PubChem BioAssay.
